Activity calls are given as the source filed them. No rule for the calls is given here.
Target: Pantothenate synthetase (Mycobacterium tuberculosis (strain ATCC 25618 / H37Rv)) (UniProt P9WIL5)
Assay: Coupled enzyme confirmation of inhibitors against recombinant Mtb PanC (AID 375);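 also: 0% = full reaction with vehicle and 100% = no enzyme background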
Conditions: coupled enzyme assay; at 10 µM, hits give high values

Sequence of Pantothenate synthetase (Mycobacterium tuberculosis (strain ATCC 25618 / H37Rv)) (P9WIL5 whole entry, looked up): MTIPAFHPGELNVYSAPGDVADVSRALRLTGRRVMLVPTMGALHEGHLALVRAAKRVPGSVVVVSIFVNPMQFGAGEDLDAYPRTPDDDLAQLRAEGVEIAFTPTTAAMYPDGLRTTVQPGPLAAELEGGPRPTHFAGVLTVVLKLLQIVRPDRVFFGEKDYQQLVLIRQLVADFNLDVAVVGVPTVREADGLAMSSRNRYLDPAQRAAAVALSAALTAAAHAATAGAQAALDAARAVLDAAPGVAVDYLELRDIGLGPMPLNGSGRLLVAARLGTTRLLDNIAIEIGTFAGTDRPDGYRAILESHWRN

| SMILES | inhibition |
| --- | --- |
| CC(=O)Nc1cccc(NC(=O)CSc2nn3c(=O)c(C)nnc3s2)c1 | 2% (inactive) |
| COCCn1c(=O)[nH]c2cc(C(=O)NCc3cccnc3)ccc2c1=O | 2% (inactive) |
| Cc1cc(Cl)c(S(=O)(=O)Nc2ccc3c(c2)OCCO3)cc1OCC(N)=O | 0% (inactive) |
| Cc1csc2nc(CNC(=O)c3ccco3)cn12 | 0% (inactive) |
| CCn1c(SCC(=O)Nc2cc(NC(C)=O)ccc2OC)nnc1-c1ccccn1 | 2% (inactive) |
| CC(=O)N[C@@H](CS)C(=O)O | 0% (inactive) |
| Cc1cc(C)cc(OCC(=O)NC2=NCCS2)c1 | 0% (inactive) |
| COc1ccc2nc(C)cc(N3CCOCC3)c2c1 | 0% (inactive) |
| CCOC(=O)N1CCN(C(=O)c2cn(CC)c3cc(N4CCN(C)CC4)c(F)cc3c2=O)CC1 | 0% (inactive) |
| CCOC(=O)CSc1nnc(-c2ccc(Cl)cc2Cl)o1 | 2% (inactive) |
| CCc1c(C)c2ccc(OCC(=O)OC)cc2oc1=O | 0% (inactive) |
| COc1ccc(N2C(=O)CC(NC3CC3)C2=O)cc1 (stereo not given) | 0% (inactive) |
| CCOc1ccc(S(=O)(=O)n2nc(C)cc2C)c2ccccc12 | 0% (inactive) |
| COc1ccc(C(NC(=O)C(C)(C)C)NC(=O)C(C)(C)C)cc1 | 0% (inactive) |
| O=C(CCN1C(=O)COc2ccccc21)N1CCN(c2ccccn2)CC1 | 0% (inactive) |
| CCSc1oc(-c2ccco2)nc1S(=O)(=O)c1ccccc1 | 0% (inactive) |
| O=S(=O)(Cc1ccccc1)N1CCN(Cc2ccccc2)CC1 | 5% (inactive) |
| CC(C)(C)OC(=O)N1CCN(c2ccc(NC(=O)c3cc4ccccc4oc3=O)cc2)CC1 | 6% (inactive) |
| Clc1c(CSc2nc3ccccc3o2)nc2sccn12 | 1% (inactive) |
| CN1CCN(c2nc3c(c(=O)[nH]c(=O)n3C)n2CCSc2nc3ccccc3s2)CC1 | 8% (inactive) |

| SMILES | inhibition |
| --- | --- |
| CCOc1ccc2c(O)csc2c1 | 0% (inactive) |
| CCCc1cc(C(=O)Nc2sc(C)c(C)c2C(=O)OCC)no1 | 3% (inactive) |
| O=C(COC(=O)c1ccccc1C(=O)c1ccccc1)c1ccco1 | 0% (inactive) |
| CCOC(=O)N1CCC2(CC1)CC(=O)c1c(ccc3oc(C(=O)O)c(C)c13)O2 | 0% (inactive) |
| N=c1c(C(=O)NCc2ccccc2)cc2c(=O)n3ccccc3nc2n1Cc1ccco1 | 0% (inactive) |
| COc1ccc(-c2nc(N)nc(C)c2Oc2ccccc2Br)c(O)c1 | 0% (inactive) |
| CN1C(=O)NC(NC(=O)C2CCCCC2)(C(F)(F)F)C1=O (stereo not given) | 0% (inactive) |
| CC(C)C(C(=O)Nc1ccc2c(c1)OCCO2)N1C(=O)c2ccccc2C1=O (stereo not given) | 0% (inactive) |
| COc1ccc(CN2C(=O)[C@@H]3C(c4ccc(F)cc4)=NO[C@@H]3C2=O)cc1 | 2% (inactive) |
| CC(COc1ccccc1)N(CCCl)Cc1ccccc1 (stereo not given) | 0% (inactive) |
| CC1(C)CC(=O)c2cnc(NCc3ccco3)nc2C1 | 0% (inactive) |
| O=C(NCCN1CCCC1)C1COc2ccccc2O1 (stereo not given) | 3% (inactive) |
| CCOc1ccc2ccccc2c1C(=O)N1CCN(c2ccccc2)CC1 | 9% (inactive) |
| O=C(CCCN1CC=C(n2c(=O)[nH]c3ccccc32)CC1)c1ccc(F)cc1 | 0% (inactive) |
| Cc1nc(NC(=O)C2CC3CCCC(C2)C3=O)sc1C (stereo not given) | 0% (inactive) |
| C[C@]12CC[C@H]3[C@@H](CCC4=CC(=O)CC[C@@]43C)[C@@H]1CC[C@@H]2C(=O)CO | 0% (inactive) |
| O=C(Nc1ccc(N2CCOCC2)cc1)C1CC1 | 0% (inactive) |
| Cn1c(C(=O)OCC(=O)NCC2CCCO2)cc2sccc21 (stereo not given) | 2% (inactive) |
| FC(F)(F)c1cc(-c2ccccc2)nc(N2CCCCC2)n1 | 2% (inactive) |
| Cc1ccc2cc(C#N)c(NCCCNC(=O)C3CCCO3)nc2c1 (stereo not given) | 0% (inactive) |

Source: PubChem BioAssay
